Measurements: PubChem BioAssay (NCATS)
Records with an inconclusive call do not appear. Activity calls are given as the source filed them. Unless noted, calls come from the whole dose curve; as a rule, active = well fitted curve in the direction sought with a large enough effect; inconclusive = small, poorly fitted or top-dose-only effect, or another doubt; inactive = no such curve, though single readings can be large; an effect the other way counts as inactive or inconclusive.

Assays:
[1] = test system: Zika virus NS2B-NS3 protease (unlinked complex); test: Primary screen GU Rhodamine qHTS for Zika virus inhibitors: Unlinked NS2B-NS3 protease assay (AID 1347159); note: nearly all actives have a fitted effect of over 60% in size
Outline: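 A qHTS format was used, with compound concentrations ranging up to 114 microM. Each compound was preincubated with 25 nM NS2B-NS3 protease, and the substrate was then added at 1.5 microM. Curves were fitted with a 4-parameter Hill model.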

[2] = test system: Zika virus NS2B-NS3 protease (linked construct); test: Primary screen NINDS Rhodamine qHTS for Zika virus inhibitors (AID 1347160); note: nearly all actives have a fitted effect of over 55% in size
Outline: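 Kinetic fluorescence (Ex 480 nm, Em 540 nm) over 15 min with 1.5 microM Rhodamine110 peptide and 25 nM linked protease.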

[3] = molecular target: Calcium and integrin-binding protein 1 (Homo sapiens) (UniProt Q99828); test: Primary qHTS for Identification of Calcium Integrin Binding Protein 1 (CIB1) Competitor (AID 1508620);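 note: GST tagged CIB1 binding a fluorescein labelled alphaIIb integrin peptide tracer; top concentration of the series differs between compounds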
Outline: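 Fluorescence polarization competition: GST-tagged CIB1 (1 uM final) preincubated with compound 15 min at room temperature, then FITC-labelled alphaIIb peptide (100 nM final) added. After 15 min at room temperature, polarization read at Ex 480/Em 540.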

[4] = molecular target: Cytochrome P450 2D6 (Homo sapiens) (UniProt P10635); test: Cytochrome P450 family 2 subfamily D member 6 (CYP2D6) small molecule antagonists: luciferase biochemical (cell-free) qHTS assay (AID 1645840; active = well fitted curve in the direction sought with a large enough effect in the repeat runs; an effect the other way counts as inactive or inconclusive; note: potency is the fitted concentration of half-maximal effect; nearly all actives have a fitted effect of over 55% in size)
Outline: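 P450-Glo luminescent screen: recombinant CYP2D6 enzyme–proluciferin substrate mix preincubated with compound 10 min at room temperature, then NADPH regeneration added for 1 h at room temperature. Detection reagent added for 20 min; luciferin light read as relative luminescence units.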

[5] = molecular target: Cytochrome P450 2C9 (Homo sapiens) (UniProt P11712); test: Cytochrome P450 family 2 subfamily C member 9 (CYP2C9) small molecule antagonists: luciferase biochemical (cell-free) qHTS assay (AID 1645842; active = well fitted curve in the direction sought with a large enough effect in the repeat runs; an effect the other way counts as inactive or inconclusive; note: potency is the fitted concentration of half-maximal effect; nearly all actives have a fitted effect of over 55% in size)
Outline: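 Luminescence, after 20 min with luciferin detection reagent, reflected CYP2C9 turnover during a 1 h NADPH-driven reaction at 37C. Enzyme-substrate mix contained 0.4% bovine serum albumin and was preincubated with compound 10 min at room temperature.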

[6] = Primary qHTS for inhibitors of nuclear receptor binding SET domain protein 2 (NSD2) in an isogenic RCH-ACV NSD2 p.E1099K mutant (9B) (AID 1645876); note: potency is the fitted concentration of half-maximal effect; nearly all actives have a fitted effect of over 70% in size
[7] = Primary qHTS for inhibitors of nuclear receptor binding SET domain protein 2 (NSD2) in an RCH-ACV wild type WT cells (2C) (AID 1645877); note: potency is the fitted concentration of half-maximal effect; nearly all actives have a fitted effect of over 70% in size
[8] = molecular target: Glutathione peroxidase 1 (Homo sapiens) (UniProt P07203); test: Primary qHTS Assay for Inhibitors of Recombinant Selenoprotein Glutathione Peroxidase 1 (GPX1) (AID 1845191); note: nearly all actives have a fitted effect of over 65% in size
Outline: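 GR-coupled assay: compounds preincubated 30 min at room temperature with GPX1, then reaction started with CHP; final 10 nM GPX1, 1 mM GSH, 0.5 mM CHP, 0.5 mM NADPH, 100 nM GR, 0.01% BSA, pH 7.5 Tris buffer. NADPH fluorescence (340/450 nm) read at 0 and 15 min.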

[9] = molecular target: Luciferin 4-monooxygenase (Photinus pyralis) (UniProt P08659); test: Primary firefly luciferase (FLuc) qHTS assay for identification of artifact compounds. (AID 1845220); details: outcome: dose series up to 54.1 µM unless noted; note: nearly all actives have a fitted effect of over 60% in size
Outline: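 Titrated compounds were incubated 15 min at RT, protected from light, with luciferin and ATP at 10 uM; reaction started with 10 nM FLuc, luminescence imaged at 5 min, and concentration-response fitted by Hill equation.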

[10] = Primary fluorescence-based thiol-reactive (MSTI) qHTS assay for identification of artifact compounds. (AID 1845221);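 note: thiol-reactive compounds lower the probe fluorescence signal; nearly all actives have a fitted effect of over 65% in size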
Outline: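 Reactivity toward the thiol probe MSTI (4 uM) is scored by fluorescence at Ex/Em 525/598 nm after 1 h at room temperature. Acetyl-MSTI and MSTI define the activity scale.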

[11] = test system: Nanoluciferase (engineered Oplophorus gracilirostris luciferase); test: Primary Nanoluciferase (NLuc) qHTS assay for identification of artifact compounds. (AID 1845222);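 note: NLuc secreted into diluted conditioned medium of S16 cells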
Outline: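 qHTS format, against NLuc in S16 cell-conditioned medium. Nano-Glo substrate 1:100 was added after 15 min at room temperature. Luminescence was taken after a further 5 min.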

[12] = Primary redox qHTS assay for identification of artifact compounds. (AID 1845223)
Outline: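 Amplex Red (25 uM) and HRP (250 mU/mL) in HBSS, with compounds for 15 min, then 250 uM DTT for 30 min, room temperature, dark. Fluorescence 525/598 nm read; normalized to DMSO and 10 uM DA3003; Hill fit.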

HeLa = test: Primary qHTS to identify gynecologic anti-cancer compounds using libraries of approved drugs and bioactive compounds (AID 1345084); details: Gynecologic cancer cell panel viability, ATPlite luminescence, 48 h; series mostly up to 57.5 µM; note: nearly all actives have a fitted effect of over 55% in size
Outline: (§1)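 Measured: luminescence after ATPlite addition (15 min, RT). Exposure: 48 h, 37 C, 5% CO2.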

Tov-21-G = test: as above; details: Gynecologic cancer cell panel viability, ATPlite luminescence, 48 h; series mostly up to 57.5 µM
Outline: as §1

Measured: Potency

Chain of Cytochrome P450 2D6 (Homo sapiens) (P10635 whole entry, looked up): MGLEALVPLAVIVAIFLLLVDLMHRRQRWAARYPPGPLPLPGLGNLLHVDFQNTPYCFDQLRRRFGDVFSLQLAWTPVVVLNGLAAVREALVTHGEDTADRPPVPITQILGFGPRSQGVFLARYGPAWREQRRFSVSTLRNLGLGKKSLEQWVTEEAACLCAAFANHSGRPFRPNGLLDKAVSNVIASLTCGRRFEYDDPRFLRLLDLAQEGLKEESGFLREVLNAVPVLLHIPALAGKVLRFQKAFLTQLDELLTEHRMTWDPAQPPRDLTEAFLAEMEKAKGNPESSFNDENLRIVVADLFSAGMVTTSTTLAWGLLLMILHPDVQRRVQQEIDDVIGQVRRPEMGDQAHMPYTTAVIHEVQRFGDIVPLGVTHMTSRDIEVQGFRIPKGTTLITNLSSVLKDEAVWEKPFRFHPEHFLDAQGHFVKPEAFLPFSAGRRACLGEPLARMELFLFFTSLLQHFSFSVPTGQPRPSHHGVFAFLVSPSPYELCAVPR
Chain of Glutathione peroxidase 1 (Homo sapiens) (P07203 whole entry, looked up): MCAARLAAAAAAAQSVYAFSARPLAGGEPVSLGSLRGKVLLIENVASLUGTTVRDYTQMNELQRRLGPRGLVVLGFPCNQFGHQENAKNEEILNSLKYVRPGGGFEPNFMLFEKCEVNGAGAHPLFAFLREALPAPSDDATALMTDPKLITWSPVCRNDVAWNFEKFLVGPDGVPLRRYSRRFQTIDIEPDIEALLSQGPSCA
Chain of Cytochrome P450 2C9 (Homo sapiens) (P11712 whole entry, looked up): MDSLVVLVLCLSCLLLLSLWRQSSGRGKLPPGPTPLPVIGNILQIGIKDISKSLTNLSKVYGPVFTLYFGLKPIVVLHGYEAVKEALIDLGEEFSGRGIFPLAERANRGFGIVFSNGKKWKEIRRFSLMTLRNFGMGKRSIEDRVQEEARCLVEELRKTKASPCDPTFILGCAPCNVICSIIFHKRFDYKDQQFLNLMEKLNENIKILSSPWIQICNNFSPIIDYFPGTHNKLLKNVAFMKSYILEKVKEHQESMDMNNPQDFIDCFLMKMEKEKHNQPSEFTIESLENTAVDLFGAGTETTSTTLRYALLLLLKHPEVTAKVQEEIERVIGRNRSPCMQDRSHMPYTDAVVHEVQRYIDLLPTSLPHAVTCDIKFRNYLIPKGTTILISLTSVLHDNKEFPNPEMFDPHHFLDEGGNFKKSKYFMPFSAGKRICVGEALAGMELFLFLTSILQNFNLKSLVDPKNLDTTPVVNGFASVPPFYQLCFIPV
Chain of Calcium and integrin-binding protein 1 (Homo sapiens) (Q99828 whole entry, looked up): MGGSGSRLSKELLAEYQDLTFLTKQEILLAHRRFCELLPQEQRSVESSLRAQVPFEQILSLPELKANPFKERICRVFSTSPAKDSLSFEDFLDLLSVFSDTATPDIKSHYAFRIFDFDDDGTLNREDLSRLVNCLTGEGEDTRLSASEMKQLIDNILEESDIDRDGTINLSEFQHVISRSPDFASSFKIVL

CN(C(=O)CN1C(=O)COc2cc(Cl)c(Cl)cc21)[C@@H](CN1CCCC1)c1ccc(-c2cccc(C(N)=O)c2)cc1
active: [4] 16.9 µM | [5] 13.5 µM | [6] 8.17 µM | [7] 7.28 µM
inactive: all other assays above
